Source: PubChem BioAssay AID1745849 (National Center for Advancing Translational Sciences (NCATS), 2022)
Among all 2,100 compounds or so, about 320 (15%) were called active. Another 52% or so got no clear call; they are omitted. The list shows a part of the results. Unmarked numbers belong to inactive results. Calls follow the shape of the dose curve; as a rule, active = well fitted cell-killing curve with a large enough effect; inconclusive = small, poorly fitted or top-dose-only effect, or effect the other way; inactive = flat fitted curve, though single readings scatter.

assay: Viability Counterscreen for CMV-Luciferase Assay of Inhibitors of ATXN expression; conditions: HEK-293 CMV-luciferase cells viability, protease fluorescence, 24 h; activity change, negative = cytotoxicity: at the top concentration; also: nearly all actives have a fitted effect of over 55% in size
Outline: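 In the same wells, a multiplexed format measured viability and then the CMV-luciferase signal in HEK-293 cells following 24 hr compound exposure at several concentrations. The viability substrate was Gly-Phe-AFC at 25 uM final.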
% is scaled to controls: 0 for no effect and ±100 for the full control effect; potency is read from the fitted curve at half-maximal effect.

Compound | activity change, negative = cytotoxicity | Potency
CCCC(=O)NC(c1ccco1)c1cc(Cl)c2cccnc2c1O (configuration not stated) | 9.21% [at 57.5 µM] | –
CCOC(=O)N1CCN(c2ccnc3cc(Cl)ccc23)CC1 | 13.1% | –
CCOC(=O)C1=CCN(S(=O)(=O)c2ccc(C)cc2)C1c1cccc(Cl)c1 (configuration not stated) | -18.3% [at 57.5 µM] | –
CCn1ccnc1CN1CCCC(C(=O)c2ccc3cc(OC)ccc3c2)C1 (configuration not stated) | 4.36% | –
COc1cccc(S(=O)(=O)NCc2ccc(C(=O)Nc3cccc(Cl)c3)cc2)c1 | – | 15.8 µM (active)
C/[N+]([O-])=C\c1cccc(OCCN2CCN(c3ncc(C(F)(F)F)cc3Cl)CC2)c1 | 6.84% | –
NS(=O)(=O)c1ccc(CCNC(=O)COC(=O)/C=C/c2cc(Br)ccc2F)cc1 | 3.54% | –
O=C(NNc1ccnc2cc(Cl)ccc12)C1CCCCC1 | -3.47% | –
CS(=O)(=O)N(CC(O)CON=C1c2ccccc2-c2ccccc21)c1ccc(F)cc1 (configuration not stated) | -19.1% | –
Cc1ccc2cc(C#N)c(N3CCN(C(=O)c4ccccc4)CC3)nc2c1 | -14.6% [at 57.5 µM] | –
Cn1c2c(c(=O)[nH]c1=O)C(c1cccc(O)c1)C1=C(N2)c2ccccc2C1=O (configuration not stated) | – | 11.2 µM (active)
O=C(Nc1nnc(C2CC2)o1)c1ccc(S(=O)(=O)N2CCCc3ccccc32)cc1 | – | 11.2 µM (active)
Cc1c(CC(=O)NCCCC(=O)O)c(=O)oc2cc3c(cc12)CCC(C)(C)O3 | -7.11% [at 57.5 µM] | –
O=C(NNCc1ccccc1)c1ccccc1 | 1.33% [at 57.5 µM] | –
COc1ccc2nc(NC(=O)C3CCN(S(=O)(=O)c4cccs4)CC3)sc2c1 | -18.4% | –
Cc1cc(Cl)c(C(=O)Nc2cccc(C(F)(F)F)c2)c(C)n1 | -12.7% [at 57.5 µM] | –
Cc1cc(Nc2cccc([N+](=O)[O-])c2)n2c(nc3ccccc32)c1C#N | – | 3.55 µM (active)
CC1(C)c2[nH]c3ccccc3c2C[C@H]2C(=O)N(Cc3ccccc3F)C(=O)N21 | -10.7% [at 57.5 µM] | –
COC(=O)c1ccc(N2CCOCC2)c(NC(=O)Nc2cccc(OC)c2)c1 | 7.26% | –
Cc1ccnc(NC(=O)C2CCN(S(=O)(=O)c3c(C)c(C)cc(C)c3C)CC2)c1 | – | 15.8 µM (active)
C/C(=N\NC(=O)CSCc1ccc([N+](=O)[O-])cc1)c1ccccc1O | -13.5% | –

Compound | activity change, negative = cytotoxicity | Potency
OC(c1ccccc1)(c1nc(-c2cc3ccccc3o2)cs1)C(F)(F)F (configuration not stated) | 16.3% [at 57.5 µM] | –
OC1(c2ccc(Cl)cc2)CCN(Cc2c[nH]c3ccccc23)CC1 | -9.54% | –
O=C(CSC1=NNC(c2ccccn2)S1)Nc1ccc(C(F)(F)F)cc1 (configuration not stated) | – | 14.1 µM (active)
Cc1csc2c(N3CCN(C(=O)Nc4ccc(Cl)c(Cl)c4)CC3)ncnc12 | -11.9% | –
Oc1c(C(Nc2cccc(C(F)(F)F)c2)c2ccncc2)ccc2cccnc12 (configuration not stated) | – | 8.91 µM (active)
Clc1ccccc1C(c1ccccc1)(c1ccccc1)n1ccnc1 | -14.9% | –
COCCCNCCCOc1ccc(Cl)cc1C(C)(C)C | – | 25.1 µM (active)
COc1ccc(O)c(/C=N/NC(=O)CCC(=O)Nc2cccc(C)c2)c1 | 16.1% [at 57.5 µM] | –
O=c1cc(-c2ccncc2)oc2c1ccc1ccccc12 | -29.1% [at 57.5 µM] | –
Cc1[nH]c(=O)c(C(=O)/C=C/c2ccccc2)c2c1CCCC2 | – | 11.2 µM (active)
O=C(Nc1cccc(Cl)c1)c1ccc2c(c1)SC1=NS(=O)(=O)CCN12 | -19.6% | –
COc1ccccc1NC(=S)NC(=O)c1ccc(Cn2cc(Br)cn2)cc1 | 3.03% [at 57.5 µM] | –
CCOC(=O)c1c(-n2cccc2)sc2c1CCCC2=O | 9.15% [at 57.5 µM] | –
Cc1ccc(-c2cc(C(=O)NCCCN3CCOCC3)no2)cc1 | -0.121% [at 57.5 µM] | –
CC(C)(C)NCC(=Cc1ccccc1)C(=O)c1ccccc1 | – | 2.24 µM (active)
CCOC(=O)c1c(NC(=O)COC(=O)CNC(=O)c2ccco2)sc(C)c1C | 14.2% | –
Cc1nn(-c2ccccc2)c2nc(-c3cccs3)cc(C(=O)NN)c12 | -5.3% [at 57.5 µM] | –
CCc1cc(-c2nnn(CCC3COCCO3)c2CC)ccc1-c1cn(CCc2c[nH]c3ccccc23)nn1 (configuration not stated) | -21% [at 57.5 µM] | –
Cc1c(C(=O)NCc2ccc(Cl)c(Cl)c2)sc(=O)n1Cc1ccc(S(C)(=O)=O)cc1 | -12.2% | –
COc1ccc(Cl)cc1NC(=O)Nc1cccc([N+](=O)[O-])c1C | 2.88% | –
O=C(N/N=C/c1cc(Cl)ccc1O)c1cccnc1 | -5% | –

Compound | activity change, negative = cytotoxicity | Potency
CCOC(=O)N1CCN(S(=O)(=O)c2ccc(C(=O)NNc3nc4c(C)cc(C)cc4s3)cc2)CC1 | – | 1.58 µM (active)
CCCCC(=O)N(C)c1c(CC)nc2c(OCc3ccc(Cl)cc3Cl)cccn12 | -21.3% | –
CC(C)(C)c1ccc(OCCCC(=O)NNC(=O)c2ccccc2O)cc1 | – | 25.1 µM (active)
O=C(C1CC(=O)N(c2ccc3c(c2)OCCO3)C1)N1CCN(c2ccccc2)CC1 (configuration not stated) | 1.88% | –
CCc1ccc(-c2nc(CS(=O)CC(=O)NCc3ccco3)c(C)o2)cc1 (configuration not stated) | 14.7% | –
Cn1c(SCc2ccc(C(C)(C)C)cc2)nnc1C1COc2ccccc2O1 (configuration not stated) | -14.2% | –
COc1cc(NS(=O)(=O)c2ccc(N/C=C(\C#N)c3nc4cc(Cl)ccc4o3)cc2)nc(OC)n1 | – | 14.1 µM (active)
COc1cccc2c1C(=N)c1c(O)c3c(c(O)c1C2=O)CC(O)(C(C)=O)CC3OC1CC(N)C(O)C(C)O1 (configuration not stated) | – | 1.26 µM (active)
O=C(CSc1nc2ncc(Cl)cc2[nH]1)Nc1cccc(F)c1 | -17.3% [at 57.5 µM] | –
NS(=O)(=O)c1ccc(Sc2nc3ccccc3s2)c([N+](=O)[O-])c1 | -19.9% | –
COc1cccc(/C=C2/SC(=S)N(CCCC(=O)Nc3ccc(O)cc3)C2=O)c1 | – | 3.98 µM (active)
O=C(N/N=C/c1cc([N+](=O)[O-])ccc1O)c1cc(-c2ccccc2)nc2ccccc12 | – | 2.51 µM (active)
N#C/C(=C\C=C\c1ccccc1[N+](=O)[O-])C(=O)NCc1ccccc1 | – | 3.16 µM (active)
Cc1ccccc1Oc1cc(NC(=O)CCCn2nc(C)c([N+](=O)[O-])c2C)cc([N+](=O)[O-])c1 | -13% | –
CCC(=O)NC(c1ccco1)c1cc(Cl)c2cccnc2c1O (configuration not stated) | -15% | –
O=[N+]([O-])c1ccc(O)c(/C=N\N=C2c3ccccc3-c3ccccc32)c1 | – | 10 µM (active)
COc1ccc(CCCNC(=O)C2Cc3c(-c4cccc(NC(C)=O)c4)ccnc3O2)cc1 (configuration not stated) | -5.64% | –
O=C(N/N=C\c1cc(Br)ccc1O)c1ccc(S(=O)(=O)N2CCCCC2)cc1 | 9.4% | –
C/C(=N\NC(=O)C12CCC(C)(C(=O)O1)C2(C)C)c1ccccc1O (configuration not stated) | -20.4% | –
COc1ccccc1/C=C/C(=O)OCC(=O)Nc1ccc(Cl)cn1 | -27.1% [at 57.5 µM] | –
